# Data: a collection of fitness landscapes (doi:10.1016/j.celrep.2020.107928)
# In all, about 81,000 sequences were measured (“one-hybrid fitness for binding parS DNA”: median about -0.17, highest 2% from about 0.51 on). Only a selection was taken, and the highest values are over-represented in it overall.
# B1: Caulobacter ParB omega fusion; a variant is named by its letters at X, in order, B8GW30 (parent)
# chain: MESVVVGEPGMSEGRRGLGRGLSALLGEVDAAPAQAPGEQLGGSREAPIEILQRNPDQPRRTFREEDLEDLSNSIREKGVLQPILVRPSPDTAGEYQIVAGERAWRAAQRAGLKTVPIMVRELDDLAVLEIGIIENVQRADLNVLEEALSYKVLMEKFERTQENIAQTIGKSXSHVANXMRLLXLPDEVQSYLVSGELTAXHARAIAAAADPVALAKQIIEGGLSVRETEALARKAPNLSAGKSKGGRPPRVKDTDTQALESDLSSVLGLDVSIDHRGSTGTLTITYATLEQLDDLCNRLTRGI
# Variants of: B1
# Experiment: one-hybrid fitness for binding parS DNA (scaled: cognate 1, non-cognate 0); higher = stronger binding
# Details: with parS DNA site
# Method in brief: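 Fitness here means the log change in variant-to-wild-type read ratio between plasmids sequenced before and after selection. That scale was set so cognate equals 1 and non-cognate equals 0. The selection was a bacterial one-hybrid screen of Caulobacter ParB libraries, four specificity codons randomised, in E. coli USO carrying a HIS3 reporter with the site 19 bp from the promoter, grown 48 hours at 37°C on M9-minus-histidine with 0.1 mM IPTG and 5 mM 3-AT.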
row,Variant,one-hybrid fitness for binding parS DNA
1,EAAT,≤ 0.2
2,GLPN,≤ 0.2
3,PHRK,≤ 0.2
4,FRSF,≤ 0.2
5,RIWQ,≤ 0.2
6,RIWC,0.936
7,RKWR,≤ 0.2
8,RKWC,0.887
9,RRWC,0.739
10,RRWN,0.323
11,RKWM,0.254
12,RIWR,≤ 0.2
13,RHWD,≤ 0.2
14,RHWH,≤ 0.2
15,RRWH,≤ 0.2
16,RHWC,0.759
17,SIKI,≤ 0.2
18,YAQR,≤ 0.2
19,PSHG,≤ 0.2
20,PMWK,≤ 0.2
21,IENR,≤ 0.2
22,ANYG,≤ 0.2
23,HGQS,≤ 0.2
24,KWCC,≤ 0.2

row,Variant,one-hybrid fitness for binding parS DNA
1,NAYS,≤ 0.2
2,ENRN,≤ 0.2
3,TWCR,≤ 0.2
4,THVD,≤ 0.2
5,RSWC,0.847
6,RSWN,0.412
7,RPWC,≤ 0.2
8,RMWM,0.344
9,REWC,≤ 0.2
10,RLWM,0.342
11,RMWL,≤ 0.2
12,RLWF,0.255
13,RLWC,0.952
14,RSWH,≤ 0.2
15,RMWC,0.984
16,RCWC,0.959
17,LRIP,≤ 0.2
18,LILQ,≤ 0.2
19,ENVC,≤ 0.2
20,PHDG,≤ 0.2
21,NQKT,≤ 0.2
22,QLHL,≤ 0.2
23,SRVM,≤ 0.2
24,CYAS,≤ 0.2

row,Variant,one-hybrid fitness for binding parS DNA
1,LQFE,≤ 0.2
2,IFWT,0.24
3,YSKG,≤ 0.2
4,TVTW,≤ 0.2
5,LNPP,≤ 0.2
6,GYPI,≤ 0.2
7,RLAK,≤ 0.2
8,RLAQ,≤ 0.2
9,RLAT,0.938
10,RLFR,≤ 0.2
11,RLFT,0.838
12,RLFQ,≤ 0.2
13,SNGD,≤ 0.2
14,SLHC,≤ 0.2
15,QQSF,≤ 0.2
16,CLAL,≤ 0.2
17,LSRM,≤ 0.2
18,SMQP,≤ 0.2
19,RRSS,0.653
20,RRSP,≤ 0.2
21,RRSD,≤ 0.2
22,RRSH,≤ 0.2
23,RRSN,0.695
24,RRSR,≤ 0.2

row,Variant,one-hybrid fitness for binding parS DNA
1,EKER,≤ 0.2
2,TCNL,≤ 0.2
3,QSVW,≤ 0.2
4,TGSG,≤ 0.2
5,MLIG,≤ 0.2
6,TASY,≤ 0.2
7,GFDT,≤ 0.2
8,RCST,0.923
9,RPST,≤ 0.2
10,RDST,≤ 0.2
11,RSSM,0.327
12,RSST,0.883
13,REST,≤ 0.2
14,PKQP,≤ 0.2
15,RNFN,0.256
16,RNAD,≤ 0.2
17,RNAH,≤ 0.2
18,RNFD,≤ 0.2
19,RNAS,0.914
20,RNFS,0.719
21,KHDT,≤ 0.2
22,WNNG,≤ 0.2
23,RVFM,0.363
24,RVFT,0.917

row,Variant,one-hybrid fitness for binding parS DNA
1,RVAR,≤ 0.2
2,RVAT,0.916
3,RVFY,0.464
4,RVAF,0.259
5,SPGM,≤ 0.2
6,RMRH,0.261
7,RMCF,0.217
8,RMSP,0.204
9,RMCR,≤ 0.2
10,RMYF,0.289
11,RMSN,0.449
12,RMYC,1.01
13,RMRD,≤ 0.2
14,RMCC,0.985
15,RMYK,≤ 0.2
16,RMRC,0.867
17,RMSC,0.956
18,LSPY,≤ 0.2
19,LVGR,≤ 0.2
20,GTAK,≤ 0.2
21,ELGD,≤ 0.2
22,QSMI,≤ 0.2
23,EQMT,≤ 0.2
24,IWTC,≤ 0.2

row,Variant,one-hybrid fitness for binding parS DNA
1,GPTP,≤ 0.2
2,PHIN,≤ 0.2
3,LTQT,≤ 0.2
4,RDMK,≤ 0.2
5,TFCT,≤ 0.2
6,RMLR,≤ 0.2
7,RMLL,≤ 0.2
8,RMLC,0.983
9,THQL,≤ 0.2
10,RMEA,0.495
11,RMYA,0.651
12,DMYA,≤ 0.2
13,RMRA,0.765
14,NMRA,≤ 0.2
15,QQDP,≤ 0.2
16,GWES,≤ 0.2
17,REIG,≤ 0.2
18,RPIG,≤ 0.2
19,RSPG,0.507
20,RDIG,≤ 0.2
21,RCIG,0.955
22,RSIG,0.822
23,PLWA,≤ 0.2
24,FGAE,≤ 0.2

row,Variant,one-hybrid fitness for binding parS DNA
1,KGTY,≤ 0.2
2,VTTC,≤ 0.2
3,MCDS,≤ 0.2
4,TPPY,≤ 0.2
5,HNSC,≤ 0.2
6,RMDN,0.375
7,RMHF,0.269
8,RMDG,0.917
9,RMYQ,0.205
10,RMDH,≤ 0.2
11,RMHG,1.01
12,RMGH,≤ 0.2
13,RMYR,0.225
14,RMYG,1.03
15,RMHM,0.374
16,RMGN,0.453
17,RMGG,0.993
18,SGDY,≤ 0.2
19,SKDT,≤ 0.2
20,VGNC,≤ 0.2
21,RNAF,≤ 0.2
22,FYKS,≤ 0.2
23,RLMI,≤ 0.2
24,SYAC,≤ 0.2

row,Variant,one-hybrid fitness for binding parS DNA
1,QDNF,≤ 0.2
2,CRIC,≤ 0.2
3,DYAR,≤ 0.2
4,QGFS,≤ 0.2
5,TIDG,≤ 0.2
6,QNGG,≤ 0.2
7,NVIK,≤ 0.2
8,RMRF,0.368
9,RMRL,≤ 0.2
10,RMNR,≤ 0.2
11,RMRG,0.962
12,RMNM,0.351
13,RMNG,0.999
14,PVDG,≤ 0.2
15,TFGE,≤ 0.2
16,DQLH,≤ 0.2
17,HHQA,≤ 0.2
18,RPVS,≤ 0.2
19,RSVS,0.946
20,RSVP,≤ 0.2
21,RCVS,1.02
22,RSVN,0.342
23,RCVH,≤ 0.2
24,RDPY,≤ 0.2

row,Variant,one-hybrid fitness for binding parS DNA
1,NTKG,≤ 0.2
2,RMDM,0.302
3,RMNN,0.467
4,RMDC,0.889
5,RMNC,0.969
6,RMDK,≤ 0.2
7,RMNE,≤ 0.2
8,KILI,≤ 0.2
9,PNVW,≤ 0.2
10,STNR,≤ 0.2
11,QRCN,≤ 0.2
12,RTKC,0.813
13,RTVR,≤ 0.2
14,RTVC,0.929
15,RTKK,≤ 0.2
16,DTKC,≤ 0.2
17,TIRR,≤ 0.2
18,RNYV,≤ 0.2
19,LASP,≤ 0.2
20,DNAR,≤ 0.2
21,QMYE,≤ 0.2
22,RIAA,0.62
23,RIFA,0.529
24,DIAA,≤ 0.2

row,Variant,one-hybrid fitness for binding parS DNA
1,NIAA,≤ 0.2
2,PPGC,≤ 0.2
3,WPHF,≤ 0.2
4,EGPL,≤ 0.2
5,RVDN,0.371
6,RVDP,≤ 0.2
7,RVND,≤ 0.2
8,RVNN,0.416
9,RVNS,0.915
10,RVDS,0.974
11,NYLV,≤ 0.2
12,NSCK,≤ 0.2
13,IGDM,≤ 0.2
14,LLDM,≤ 0.2
15,RKDA,0.536
16,RKNA,0.834
17,NKNA,≤ 0.2
18,TAPI,≤ 0.2
19,IGRG,≤ 0.2
20,CPMT,≤ 0.2
21,RPKY,≤ 0.2
22,RLVY,0.465
23,RTKY,0.89
24,RKKY,0.492

row,Variant,one-hybrid fitness for binding parS DNA
1,RTVY,0.443
2,RCKY,0.716
3,RLKY,0.704
4,RIKY,0.747
5,RIVY,0.469
6,QPIK,≤ 0.2
7,KIKS,≤ 0.2
8,KKAL,≤ 0.2
9,YKKT,≤ 0.2
10,ALMT,≤ 0.2
11,EPHL,≤ 0.2
12,FFHG,≤ 0.2
13,FQRT,≤ 0.2
14,GLWL,≤ 0.2
15,GYNP,≤ 0.2
16,PKHV,≤ 0.2
17,LGGC,≤ 0.2
18,RRKY,0.856
19,SFKY,≤ 0.2
20,RHKY,0.518
21,RHVY,0.354
22,RSVY,0.37
23,RHYY,0.438
24,RRVY,0.247

row,Variant,one-hybrid fitness for binding parS DNA
1,RFVY,0.301
2,RFKY,0.569
3,RDKY,≤ 0.2
4,RSKY,0.609
5,QMIF,≤ 0.2
6,VKTF,≤ 0.2
7,YLRV,≤ 0.2
8,VMPR,≤ 0.2
9,CRLW,≤ 0.2
10,GEYT,≤ 0.2
11,RMVY,0.438
12,RAKY,0.644
13,RMKY,0.782
14,RAPY,≤ 0.2
15,RAVY,0.412
16,KEPT,≤ 0.2
17,QTVF,≤ 0.2
18,RIKP,≤ 0.2
19,RIVD,≤ 0.2
20,RIKD,≤ 0.2
21,RIVS,1.01
22,RIKS,0.822
23,RIVP,≤ 0.2
24,NSRE,≤ 0.2

row,Variant,one-hybrid fitness for binding parS DNA
1,AKIQ,≤ 0.2
2,TIGL,≤ 0.2
3,RFGN,0.435
4,RMGP,0.235
5,RAGS,0.989
6,RFGH,0.245
7,RMGS,0.988
8,RFGS,0.969
9,RAGN,0.448
10,RAGD,≤ 0.2
11,RCGS,0.945
12,RCGP,≤ 0.2
13,RMGD,≤ 0.2
14,RPGS,≤ 0.2
15,SGNV,≤ 0.2
16,PNMM,≤ 0.2
17,SVIY,≤ 0.2
18,CGSR,≤ 0.2
